Test in all cases: NCI-60 one-dose screen, 48 h (100 = growth as untreated, 0 = no growth, -100 = all killed)
Details in all cases: 10 µM

Assay [1] has as its system K-562 leukemia.
Assay [2] concerns MALME-3M melanoma.
Assay [3] relates to RXF 393 renal.
In assay [4] the test system is UACC-257 melanoma.
Assay [5] relates to SK-MEL-28 melanoma.
For assay [6], the system named is SN12C renal.
Assay [7] relates to TK-10 renal.
In assay [8] the test system is CAKI-1 renal.
The subject of assay [9] is RPMI-8226 leukemia.
Assay [10] relates to BT-549 breast.
In assay [11] the test system is MDA-MB-435 melanoma.
In assay [12] the test system is HCC-2998 colon.
The subject of assay [13] is HOP-92 NSCLC.
Assay [14] relates to A498 renal.
The test system of assay [15] is OVCAR-3 ovarian.

Consider 5 molecules from PubChem BioAssay (NCI).

Values joined by “and” are separate entries in the source; they are usually repeats but may differ in a detail not shown here. Identical values can stand only once. About 83,000 compounds went through this panel and 20% of them were active in at least one assay; those are over-represented in the sample as a whole.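 Results are percent growth after 48 hours of single-concentration exposure. 100 means growth as in untreated cells, lower positive values show inhibition; negative values down to -100 show cell death.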 Active and inactive are the calls of the source. The calls were made as follows: active = growth percent below 10; inactive = the rest.

As to `CN1C(=O)[C@]23SSC1(C)C(=O)N2[C@H]1Nc2ccccc2C1([C@@]12c4ccccc4N[C@@H]1N1C(=O)C4(C)SS[C@]1(C(=O)N4C)[C@H]2O)[C@@H]3O` (some centres undefined), the growth was 2.18% (active) in assay [1]; -81.5% (active) in assay [2]; -93.3% (active) in assay [3]; -96.9% (active) in assay [4]; -96.5% (active) in assay [5]; -96.1% (active) in assay [6]. Besides, the growth in [7] is -95.7% (active); in assay [8], -99.8% (active); in assay [9], -16.9% (active); in assay [10], -99.5% (active); in assay [11], -94.3% (active); in [12] it was -83.8% (active).
`C=C1[C@@H](C)C2[C@H](Cc3ccccc3)NC(=O)[C@]23[C@H](OC(C)=O)/C=C/[C@@](C)(O)C(=O)[C@@H](C)C/C=C/[C@H]3[C@@H]1O` (some centres undefined): the growth is -37.8% (active) in assay [13]; 76.1% (inactive) in [1]; 81.2% (inactive) in assay [2]; -1.19% (active) in [3]; 87.1% (inactive) in assay [5]; 79% (inactive) in assay [6]. The growth in assay [7] is 26.4% (inactive); in assay [14], -18.8% (active); in [9], 19.8% (inactive); in [15], 81.2% (inactive); in [10], 12.4% (inactive); in assay [11], 64.1% (inactive). Further, the growth in assay [12] was 78.5% (inactive).
For the molecule `C/C=C/CC(C)C(O)[C@H](NC(=O)[C@@H]1CCCN1C(=O)C(C)(C)NC(=O)CCCCCCCCC)C(=O)N[C@@](C)(CC)C(=O)N[C@@H](CCC(N)=O)C(=O)N[C@H](CCC(N)=O)C(=O)NC(C)(C)C(=O)NC(C)(C)C(=O)N[C@@H](CCC(N)=O)C(=O)N[C@H](CC(C)C)C(=O)N[C@H](CO)CC(C)C` (some centres undefined), the growth in [13] is 7.21% (active) and 76.4% (inactive); in [1] it was -17.8% (active) and 16.5% (inactive); in [2], -65.1% (active) and -22% (active); in [3] it was -61.8% (active) and 31.5% (inactive); in assay [4], -66.9% (active) and 3.39% (active); in assay [5], -92.6% (active) and -78.4% (active). For the same molecule, the growth in assay [6] was 18.6% (inactive) and 12.1% (inactive); in assay [7], 59.9% (inactive) and 97.1% (inactive); in assay [8], 13.1% (inactive) and 44.1% (inactive); in assay [14], -40.8% (active) and 38.8% (inactive); in assay [9] it was 7.09% (active) and 29.1% (inactive); in assay [15], 76.2% (inactive). Moreover, the growth in assay [10] was -33.5% (active); in [11], -84.2% (active) and -6.26% (active); in assay [12], -12% (active) and 13.2% (inactive).
With `CCCCCCCCCC(=O)N[C@@](C)(CC)C(=O)N1CCC[C@H]1C(=O)N[C@@H](CC(C)C)C(=O)N[C@@](C)(CC)C(=O)N[C@@H](CCC(N)=O)C(=O)N[C@H](CCC(N)=O)C(=O)NC(C)(C)C(=O)NC(C)(C)C(=O)N[C@@H](CCC(N)=O)C(=O)N[C@H](CC(C)C)C(=O)N[C@H](CO)CC(C)C`, the growth in [13] is -93.1% (active) and -69.1% (active); in [1], -15.6% (active) and 21.9% (inactive); in assay [2] it was -89.7% (active) and -98.6% (active); in assay [3], -89.1% (active) and -89.3% (active); in assay [4], -88.1% (active) and -80.1% (active); in [5], -97.1% (active) and -100% (active). Also, the growth is -86.9% (active) and -98.8% (active) in assay [6]; -73.6% (active) and -83.4% (active) in [7]; -92.4% (active) and -100% (active) in [8]; -92.4% (active) and -81.1% (active) in [14]; -53.6% (active) and -31.8% (active) in assay [9]; -74.5% (active) in assay [15]. Further, the growth in assay [10] was -91% (active) and -85.5% (active); in assay [11], -94% (active) and -97.5% (active); in assay [12] it was -87.4% (active) and -89.4% (active).
As for `COc1cc(OC)c(S(=O)(=O)N(CCCl)CCCl)cc1C(=O)/C=C/c1ccc(Cl)cc1`, the growth in assay [13] is 81.7% (inactive); in [1], 47.1% (inactive); in assay [2] it was 85.4% (inactive); in [3], 45.3% (inactive); in [4], 73.6% (inactive); in [5], 92.3% (inactive). Besides, the growth was 86% (inactive) in [6]; 177% (inactive) in assay [7]; 65.7% (inactive) in assay [8]; 4.74% (active) in assay [9]; 69.9% (inactive) in assay [15]; 53% (inactive) in [10]. In addition, the growth in assay [11] is 33.1% (inactive); in assay [12], 96.8% (inactive).
